The supplement of paper PMC7366291
Structures can show the parent of a compound that is named as a salt. ± gives the standard deviation or the standard deviation of the averaged measurements.

Assays:
Conditions in all cases: 25 µM; exposure: 24-48 hpf
[1] = tested on: Danio rerio Tg(wt1b:EGFP) embryo, pronephros; assay: glomerular separation, fold change vs DMSO control; higher = glomeruli further apart (abnormal)
How it was run: (§1)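 Dechorionated Tg(wt1b:EGFP) zebrafish embryos were incubated at 28.5°C from 24 to 48 hpf with 25 μM compound in HEPES-buffered E3 containing 0.5% DMSO and 0.003% PTU. Distances and angles between 16 manually set points on maximum projections of dorsal pronephros images were measured in Fiji, with values over 2 SD from the feature mean excluded. Each feature is a fold change relative to the mean of same-day DMSO-treated embryos.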

[2] = tested on: Danio rerio Tg(wt1b:EGFP) embryo, pronephros; assay: glomerular width (mean of left and right), fold change vs DMSO control; higher = wider glomerulus
How it was run: as §1

[3] = tested on: Danio rerio Tg(wt1b:EGFP) embryo, pronephros; assay: fraction of imaged embryos annotated as normal kidney; higher = less nephrotoxic; extreme values may be limits of the assay
How it was run: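 Dechorionated Tg(wt1b:EGFP) zebrafish embryos were exposed in 12-well plates to 25 μM compound in 0.5% DMSO, 5 mM HEPES-buffered E3 with 0.003% PTU, from 24 to 48 hpf at 28.5°C. Tricaine-anaesthetised larvae were oriented dorsally in agarose-filled 96-well plates, and pronephroi were imaged by widefield fluorescence (470 nm, 10 z-slices). Each embryo was manually annotated from maximum projections. The read-out is the fraction of embryos per treatment assigned to the normal-kidney category.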

[4] = tested on: Danio rerio Tg(wt1b:EGFP) embryo, pronephros; assay: pronephric angle neck segment to proximal convoluted tubule (mean of left and right), fold change vs DMSO control; higher = larger pronephric angle
How it was run: as §1

Compound	glomerular separation [1]	glomerular width [2]	fraction of imaged embryos annotated as normal kidney [3]	pronephric angle neck segment [4]
CN(C)CCCSC(=N)N [Dimaprit dihydrochloride]	0.745 ± 0.36	1.05 ± 0.052	0.75	1 ± 0.022
NC(=O)c1cccnc1 [Nicotinamide]	1 ± 0.22	1.022 ± 0.0032	0.909	0.985 ± 0.059
CC12CC3CC(C)(C1)CC(N)(C3)C2 [Memantine Hydrochloride]	1 ± 0.34	1.05 ± 0.079	0.917	0.9526 ± 0.0081
CC(C)NC[C@H](O)COc1cccc2ccccc12 [(S)-propranolol hydrochloride]	0.888 ± 0.27	1.03 ± 0.017	0.75	0.9744 ± 0.0062
CCCCC1=NC2(CCCC2)C(=O)N1Cc1ccc(-c2ccccc2-c2nnn[nH]2)cc1 [Irbesartan]	3.04 ± 1.1	0.56 ± 0.11	0.75	1.1 ± 0.022
CC(C)(Oc1ccc(C2CC2(Cl)Cl)cc1)C(=O)O (stereo not given) [Ciprofibrate]	1.25 ± 0.62	0.934 ± 0.023	0.818	1.082 ± 0.0058
CN1C(=O)OC(C)(C)C1=O [Trimethadione]	0.837 ± 0.27	0.996 ± 0.064	0.75	0.935 ± 0.026
CCCC1O[C@@H]2C[C@H]3[C@@H]4CCC5=CC(=O)C=C[C@]5(C)[C@H]4[C@@H](O)C[C@]3(C)[C@]2(C(=O)CO)O1 (stereo not given in full) [Budesonide]	0.957 ± 0.24	1.29 ± 0.049	0.833	1.04 ± 0.12
O=C(c1ccccc1)c1ccc2n1CCC2C(=O)O (stereo not given) [Ketorolac tromethamine]	1 ± 0.43	1.15 ± 0.013	0.667	1.04 ± 0.025
CN(C)CCC=C1c2ccccc2COc2ccccc21 [Doxepin hydrochloride]	0.925 ± 0.22	0.99 ± 0.035	0.917	1.01 ± 0.076
OCCN1C[C@H](O)[C@@H](O)[C@H](O)[C@H]1CO [Miglitol]	1.12 ± 0.48	0.995 ± 0.011	0.909	0.982 ± 0.0086
COC(=O)C1=C(C)NC(C)=C(C(=O)OCCN(C)Cc2ccccc2)C1c1cccc([N+](=O)[O-])c1 (stereo not given) [Nicardipine hydrochloride]	1.13 ± 0.73	1 ± 0.027	0.909	1.01 ± 0.036
CC(=O)SCC(Cc1ccccc1)C(=O)NCC(=O)OCc1ccccc1 (stereo not given) [Racecadotril]	1.45 ± 0.84	0.819 ± 0.085	0.167	1.365 ± 0.013
COc1ccc(-c2ccc3cc(C(=O)O)ccc3c2)cc1C12CC3CC(CC(C3)C1)C2 [Adapalene]	0.97 ± 0.49	0.993 ± 0.012	0.833	1.1 ± 0.0022
NCCc1ccc(O)c(O)c1 [Dopamine hydrochloride]	1.08 ± 0.44	1.05 ± 0.054	0.917	1.011 ± 0.005
